In PubChem BioAssay (NCI):
The panel holds about 83,000 compounds, 20% with a hit somewhere; the sample as a whole holds those more often.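 Single-concentration screen, 48 h exposure, 96-well plates. Endpoint: percent growth. Below 10 = active.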 A number with no mark means an inactive call. Calls of active or inactive are those of the source.

Key:
Test in all cases: NCI-60 one-dose screen, 48 h (100 = growth as untreated, 0 = no growth, -100 = all killed)
Conditions in all cases: 10 µM
SK-MEL-2 melanoma = tested on: SK-MEL-2 melanoma
SN12C renal = tested on: SN12C renal
UO-31 renal = tested on: UO-31 renal
TK-10 renal = tested on: TK-10 renal
ACHN renal = tested on: ACHN renal
CAKI-1 renal = tested on: CAKI-1 renal
A498 renal = tested on: A498 renal
CCRF-CEM leukemia = tested on: CCRF-CEM leukemia
MOLT-4 leukemia = tested on: MOLT-4 leukemia
SR leukemia = tested on: SR leukemia
RPMI-8226 leukemia = tested on: RPMI-8226 leukemia
OVCAR-8 ovarian = tested on: OVCAR-8 ovarian
OVCAR-5 ovarian = tested on: OVCAR-5 ovarian
OVCAR-4 ovarian = tested on: OVCAR-4 ovarian
SK-OV-3 ovarian = tested on: SK-OV-3 ovarian
IGROV1 ovarian = tested on: IGROV1 ovarian
OVCAR-3 ovarian = tested on: OVCAR-3 ovarian
HS 578T breast = tested on: HS 578T breast
EKVX NSCLC = tested on: EKVX NSCLC
NCI/ADR-RES ovarian = tested on: NCI/ADR-RES ovarian

Compound | growth (SK-MEL-2 melanoma) | growth (SN12C renal) [%] | growth (UO-31 renal) [%] | growth (TK-10 renal) [%] | growth (ACHN renal) [%] | growth (CAKI-1 renal) [%] | growth (A498 renal) | growth (CCRF-CEM leukemia) | growth (MOLT-4 leukemia) | growth (SR leukemia) | growth (RPMI-8226 leukemia) [%] | growth (OVCAR-8 ovarian) | growth (OVCAR-5 ovarian) [%] | growth (OVCAR-4 ovarian) [%] | growth (SK-OV-3 ovarian) | growth (IGROV1 ovarian) [%] | growth (OVCAR-3 ovarian) | growth (HS 578T breast) [%] | growth (EKVX NSCLC) [%] | growth (NCI/ADR-RES ovarian)
Cc1cnc(C=O)c2cccc([N+](=O)[O-])c12 | 102% | 86.8 | 43.5 | 108 | 85.8 | 86.3 | 106% | 11.5% | 61% | 16.5% | 68.1 | 87.3% | 95 | 82.1 | 99.6% | 95.9 | 101% | 94.9 |  | 
O=c1[nH]c(=O)n(C2C[C@@H](O)[C@@H](CO)O2)cc1F (some centres not stated) | 57.3% |  | 10.5 | 35.5 |  | 31.6 | 15.8% | 29.1% | 32.5% | 25.9% | 59.2 | 30.2% |  | 39 | 43.6% | 43.1 | 30.5% | 60.8 | 70.7 | 29.6%
Cc1cc(C)c(/C=C2\C(=O)Nc3ccc(NC(=O)CCCCCCC(=O)NO)cc32)[nH]1 | -5.24% (active) | 44 | 66 | 10.6 | 58.5 | 68.7 | -9.05% (active) | 23.9% | 13.2% | 22.1% | 40.6 | 17.7% | 15.9 | 50.5 | 31.3% | 37.9 | 19.4% | 21.6 |  | 92.1%
COCCOC(=O)NC(=O)Nc1ccc(/C(=N/O)c2ccc(Cl)cc2)cc1 | 18.7% |  | 36.8 | 62.6 |  | 30.6 | -14.2% (active) | 8.24% (active) | 9.91% (active) | 8.7% (active) | 22.3 | 4.12% (active) | 47.1 | 43.7 | 4.2% (active) | 30.9 | 0.755% (active) | 34.4 | 29.6 | -3.69% (active)
